# According to PubChem BioAssay AID743279 (National Center for Advancing Translational Sciences (NCATS), 2014):
# Among all 360,000 compounds or so, about 17,000 (4.7%) were called active. Inconclusive results (about 5%) are left out. The entries come from a sample that favours actives as a whole. A number with no mark means an inactive call. Rule as the data show it: active = activity change below about -50%; inconclusive = mostly about -30% to -49%; inactive = weaker than that.
# Experiment: qHTS for Inhibitors of Inflammasome Signaling: IL-1-beta AlphaLISA Primary Screen
# Conditions: THP-1 LPS/ATP IL-1B secretion, 16 h; at 57.5 µM, hits give low values
# Summary of the method: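 THP-1 cells pretreated 1 hr with compounds (up to 57.5 uM final), then stimulated with LPS (250 ng/mL final) plus ATP (1.25 mM final); secreted IL-1B measured by AlphaLISA after 16 hr, decreased signal indicating inhibition.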
# % is scaled to controls: 0 for no effect and ±100 for the full control effect.
row,SMILES,activity change
1,Cc1cc(C(=O)N/N=C\C(Br)=C\c2ccccc2)c(C)o1,-99% (active)
2,CCOC(=O)CC1COCCN1C(=O)c1cc(COc2ccc(F)c(F)c2)on1 (stereo not drawn),64.4%
3,CC1CCN(c2ccc3c(c2)S(=O)(=O)c2cc(C(=O)O)ccc2C3=O)CC1,22%
4,Cc1cc2oc(=O)cc(CN3CCN(Cc4ccccc4)CC3)c2cc1C,1.1%
5,Cc1ccc(Cc2c(-c3ccco3)nc3ccc(Cl)cn23)cc1,-76.3% (active)
6,COc1ccc2nc(N3C(=O)C(O)=C(C(=O)c4ccco4)C3c3ccco3)sc2c1 (stereo not drawn),23.2%
7,COc1c(C)cc(C(O)c2ncc(-c3cccc(C(F)(F)F)c3)[nH]2)cc1C (stereo not drawn),-19.6%
8,CC(C)CCN1C(=O)c2ccc(C(=O)Nc3cccc(S(N)(=O)=O)c3)cc2C1=O,-61% (active)
9,Nc1cc(C(=O)N2CCN(c3ccccc3Cl)CC2)ccc1N1CC2CC(C1)c1cccc(=O)n1C2 (stereo not drawn),14.2%
10,COc1cccc2sc3cc(NCC[C@@H]4CCCN4C)ccc3c(=O)c12,-71.4% (active)
11,CC[C@@H]1CC2=C(C(=O)OC(C)(C)O2)[C@@H](CC)O1,22.9%
12,Cc1ccc(CNC(=O)C2CCN(S(=O)(=O)c3ccc4nc5c(c(C(=O)O)c4c3)CC(C)CC5)CC2)cc1 (stereo not drawn),1.65%
13,COc1cc(/C=C/CNC[C@H]2O[C@@H](n3cnc(C(N)=O)n3)[C@H](O)[C@@H]2O)ccc1O,-17.5%
14,Cc1ccc(S(=O)(=O)N2CCC(=O)N([C@H](COCc3ccccc3)C(C)C)CC2)cc1,29.8%
15,CCNC(=O)C1(C)CCCN(Cc2noc(-c3ccccc3OC)n2)C1 (stereo not drawn),-5.34%
16,COC(=O)CNS(=O)(=O)c1ccc(OC)cc1,-22.2%
17,CC1CCCC(NC(=O)c2cccc(N3CCCC3=O)c2)C1C (stereo not drawn),9.06%
18,COc1ccc2nc(SCC(=O)Nc3c(C)cc(C)cc3C)[nH]c2c1,15.5%
19,COCCNc1cc(-c2ccccc2)nc2cc(-c3cccc(F)c3)nn12,-67.2% (active)
20,Cc1cccc(CC(=O)N2CCN=C2SCc2ccc([N+](=O)[O-])cc2)c1,-73.1% (active)
21,COCCCNC(=O)CN1C(=O)CSc2ccc(S(=O)(=O)N3CCOCC3)cc21,-5.17%
22,Cc1ccc2c(C)c(C(=O)N(C)Cc3ccncn3)oc2c1C,13.6%
23,CCNC(=O)C1CCCN(C(=O)c2ccc(OC)cc2OC)CC1 (stereo not drawn),5.59%
24,CCC(Oc1ccccc1)C(=O)OCC(=O)Nc1c(C)nn(-c2ccccc2)c1C (stereo not drawn),8.98%

row,SMILES,activity change
1,COc1cc(/C=C/C2=CC(C)(C)NC(=S)N2)cc(OC)c1OC,-71.3% (active)
2,O=C(Nc1ccc2c(c1)[C@@H]1C[C@@H](CC(=O)N3CCCCC3)O[C@@H](CO)[C@@H]1O2)NC1CCCCC1,7.94%
3,O=C(CC1SC(N2CCCC2)=NC1=O)Nc1ccc(C(=O)NCCc2ccc(F)cc2)cc1 (stereo not drawn),17.8%
4,CCOc1ccc(N2C(=O)CC(N(CCc3ccc(OC)c(OC)c3)C(=S)Nc3ccccc3)C2=O)cc1 (stereo not drawn),44.8%
5,CC(OC(=O)c1cccc(S(=O)(=O)N2CCOCC2)c1)C(=O)NCC1CCCCC1 (stereo not drawn),-2.42%
6,CN1OC[C@@H]2CN(C(=O)c3cccc4ccccc34)[C@H](c3ccc(N4CCCCC4)cc3)C[C@@H]21,-28.3%
7,COC(=O)[C@H]1C[C@H](OC(=O)NCc2ccccc2)[C@@]2(O)CN(S(=O)(=O)c3ccc(C)cc3)CC2[C@H]1C(=O)OC (stereo partly drawn),-4.9%
8,CC(O)(c1cccc(F)c1)c1nc(-c2ccc3c(c2)OCO3)cs1 (stereo not drawn),16%
9,O=C(NC1CCCC1)C1c2ccccc2OCC(=O)N1Cc1ccccc1 (stereo not drawn),27.8%
10,Cc1cccc(C)c1NC(=O)CN1CCN(c2ccc(F)cc2)CC1,21.6%
11,COc1ccc(C2N=C(N)N=C(N)N2c2ccccc2)cc1OC (stereo not drawn),-16.9%
12,CN(C)S(=O)(=O)Oc1ccccc1C(=O)Nc1ccccc1Cl,3.38%
13,Nc1nc2cc(Cl)ccc2n1N,32.9%
14,O=C1/C(=C/c2cccs2)CCc2ccccc21,-13.1%
15,COC(=O)CC(CC(=O)OC)n1cccc1,4.98%
16,CC(C)c1ccc(-c2nn[nH]n2)cc1,-4.8%
17,O=C(CCc1ccccc1)Nc1ncc([N+](=O)[O-])s1,-59.9% (active)
18,Cc1ccn(-c2cccc(-n3ccc(C)n3)n2)n1,25.2%
19,O=C(NCC(=O)N1CCCC(C(F)(F)F)C1)c1ccccc1F (stereo not drawn),6.36%
20,CCN(CC)S(=O)(=O)c1ccc(N2CCOCC2)c(NC(=O)C(C)Oc2ccc(F)cc2)c1 (stereo not drawn),-2.11%
21,CCN(CC)CCCNC(=O)CCn1nc(-c2ccc(Cl)cc2)ccc1=O,0.889%
22,CC(=O)c1ccc(Nc2nc(C(N)c3ccccc3Cl)cs2)cc1 (stereo not drawn),49.4%
23,c1ccc2c(c1)CSc1sccc1C2=C1CCNCC1,-57.8% (active)
24,COc1c(O)cccc1-c1nnn(CCC(=O)OCC(=O)c2ccccc2)n1,14.4%

row,SMILES,activity change
1,CC(=O)Nc1ccc(C(=O)Nc2cc(S(=O)(=O)N3CCOCC3)ccc2N2CCOCC2)cc1,-12.6%
2,C=CCN(N=Nc1cccc([N+](=O)[O-])c1)c1cccc([N+](=O)[O-])c1,-16.1%
3,CCOC(=O)CCCNC(=O)COC(=O)/C=C/c1ccc2c(c1)OCO2,-11.7%
4,C=CCNc1nc(N)c([N+](=O)[O-])c(NC2CCCCC2)n1,66.3%
5,CC(=O)OCCN(CCCn1c(-c2ccncc2)nc2ccccc21)c1nc(-c2ccc(C)cc2)cs1,14.2%
6,O=C(NC1CC1)C(Cc1ccccc1)NS(=O)(=O)c1ccccc1F (stereo not drawn),20.4%
7,N#Cc1ccc(OCc2nnc(-c3ccc([N+](=O)[O-])cc3)o2)cc1,-1.57%
8,COc1cccc(Nc2nc(N)c([N+](=O)[O-])c(NCc3ccco3)n2)c1,-69.4% (active)
9,CC1(C)CC(=O)C=C(Nc2ccccc2)C1,-3.98%
10,COCCN(C(=O)C(C)C)c1nnc(-c2ccc(C(C)(C)C)cc2)s1,-83.8% (active)
11,O=C(NCc1ccccc1Cl)c1csc([C@@H]2O[C@H](CO)[C@@H](O)[C@H]2O)n1,6.54%
12,CCn1c(=N)n(CC(=O)c2cccc(OC)c2)c2ccccc21,-63% (active)
13,CCN(CC)CCCNC(=O)c1cc(-c2cccc(Cl)c2)on1,-5.59%
14,Cn1cc(CCC(=O)NCc2ccc3c(c2)OCO3)c2ccccc21,0%
15,Nc1c(C(=O)c2cccs2)sc2nsc(SCCN3CCCCC3)c12,-95.7% (active)
16,CCOC(=O)C1CCCN(C(=O)c2ccc(C)c(S(=O)(=O)N3CCCCC3)c2)C1 (stereo not drawn),4.44%
17,CC(C)n1cnc2c(Nc3cccc(Cl)c3)nc(N(CCO)CCCO)nc21,-97.4% (active)
18,CC(=O)Nc1ccc(NC(=O)COc2ccc(S(=O)(=O)NC(C)c3ccccc3)cc2)cc1 (stereo not drawn),18.3%
19,c1ccc(-c2c[nH]c(-c3ccccc3)c2)cc1,14%
20,CC1=C(C(=O)N2CCOCC2)CC(CC(=O)NCc2cccs2)C(=O)N1CCCN1CCCC1=O (stereo not drawn),2.1%
21,CCOC(=O)Cc1csc(NC(=O)CSc2ccc(Br)cc2)n1,35.1%
22,CC(C)c1cccc(-c2csc(C(O)c3ccccc3)n2)c1 (stereo not drawn),43.6%
23,Cc1cc(O)ccc1-c1cc(C(=O)NCc2cc(C(F)(F)F)cc(C(F)(F)F)c2)[nH]n1,-53.4% (active)
24,CC(C)C[C@H]1CNC(=S)N1C[C@H]1CCCN1C[C@H](Cc1ccc(O)cc1)N1C[C@H](Cc2ccc(O)cc2)N(CC2CCCCC2)C1=S,-11.2%

row,SMILES,activity change
1,CC(C)(O)C#Cc1ccc(CN2CCC(CO)(CCc3ccccc3)CC2)cc1,-1.38%
2,Cc1ccccc1NC(=O)Cc1nc(COC(=O)c2ccc(C(F)(F)F)cc2)cs1,-4.36%
3,Cc1cccc(C)c1NC(=O)CNC(=O)c1ccc(N2CCOCC2)c([N+](=O)[O-])c1,-0.22%
4,CC1(C(=O)O)CCCN(C(=O)/C=C/c2ccccc2)C1 (stereo not drawn),17.4%
5,COc1ccc(OC)c(-c2csc(NC(=O)COC(=O)C3CC3)n2)c1,-8.53%
6,Cc1ccc(C)c(S(=O)(=O)Nc2cc(C)on2)c1,-7.66%
7,Cc1sc2ncnc(SCC(=O)NC3CCS(=O)(=O)C3)c2c1C (stereo not drawn),-4.05%
8,COC(=O)c1ccc2nc(-c3ccc(Cl)cc3)c(Cc3cccc(F)c3)n2c1,58.6%
9,COc1ccccc1-n1cnc2cc(NS(=O)(=O)c3ccccc3)ccc21,-2.81%
10,COc1cc2nnn(-c3ccncc3)c2cc1OC,-22.1%
11,CCc1ccc(OC2(C)CCN(CCOc3ccc(C)cc3)C2)cc1 (stereo not drawn),-10%
12,CC(CN1CCCCC1)c1ccccc1 (stereo not drawn),11.2%
13,CC1=CC(C)(C)Nc2ccc(OC(=O)CN3C(=O)C4CCCCC4C3=O)cc21 (stereo not drawn),-97.6% (active)
14,O=[N+]([O-])c1ccc(NCCCN2CCOCC2)c(Cl)c1,-21.3%
15,COc1cccc(CNS(=O)(=O)c2ccc3c(c2)CC(C)N3C(C)=O)c1 (stereo not drawn),4.38%
16,CC(=O)c1c(N2CCOCC2)nc(=S)n(Cc2ccccc2)c1C,30.6%
17,Cc1ccc(Cc2c(-c3ccc(C)cc3)nc3c4ccccc4ccn23)cc1,27.7%
18,O=S1(=O)CC(N2CCN(c3ccccn3)CC2)CN1Cc1ccc(F)cc1 (stereo not drawn),-7.1%
19,Cc1nc(-c2ccccc2)sc1C(=O)/C=C/N(C)C,-11.9%
20,CC(=O)Nc1cc(-c2cccc(CO)c2)cn2c(-c3cccc(C(F)(F)F)c3)cnc12,-13.6%
21,CN1CCN(c2nc(Nc3ccc(O)cc3)nc3ccccc23)CC1,-96.2% (active)
